From the supplement of paper PMC8728848
The sample as a whole holds a higher share of the strongest signals than the screen did.

Experiments:
Experiment in all cases: glycan array binding signal (z-score within array); higher = stronger binding
Conditions in all cases: glycan notation: IUPAC condensed, linker removed
[1] = target: Fuc(a1-2)Gal
Procedure, shortened: (§1)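 The binding signal is a Z-score computed within each array. Data were drawn from 3228 arrays in the Consortium for Functional Glycomics database, restricted to those with a known protein sequence. Scores were averaged over arrays of the same protein sequence at different concentrations or buffers, and over linkers, and negative values can be taken as non-binding.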

[2] = target: Fuc(a1-2)Gal(b1-3)GlcNAc(b1-3)Gal(b1-4)Glc
Procedure, shortened: as §1

[3] = target: Fuc(a1-2)Gal(b1-3)GlcNAc(b1-3)[Fuc(a1-2)Gal(b1-3)GlcNAc(b1-6)]GalNAc
Procedure, shortened: as §1

[4] = target: Fuc(a1-2)Gal(b1-4)GlcNAc
Procedure, shortened: as §1

[5] = target: Fuc(a1-2)Gal(b1-4)GlcNAc(b1-6)GalNAc
Procedure, shortened: as §1

[6] = target: Fuc(a1-2)Gal6S(b1-3)GlcNAc6S
Procedure, shortened: as §1

[7] = target: Fuc(a1-2)Gal6S(b1-4)Glc6S
Procedure, shortened: as §1

[8] = target: Fuc(a1-2)[Gal(a1-3)]Gal(b1-3)GlcNAc(b1-2)Man(a1-3)[Fuc(a1-2)[Gal(a1-3)]Gal(b1-3)GlcNAc(b1-2)Man(a1-6)]Man(b1-4)GlcNAc(b1-4)[Fuc(a1-6)]GlcNAc
Procedure, shortened: as §1

[9] = target: Fuc(a1-2)[Gal(a1-3)]Gal(b1-4)GlcNAc(b1-3)GalNAc
Procedure, shortened: as §1

[10] = target: Fuc(a1-2)[GalNAc(a1-3)]Gal(b1-4)Glc
Procedure, shortened: as §1

[11] = target: Fuc(a1-2)[GalNAc(a1-3)]Gal(b1-4)GlcNAc(b1-2)Man(a1-3)[Fuc(a1-2)[GalNAc(a1-3)]Gal(b1-4)GlcNAc(b1-2)Man(a1-6)]Man(b1-4)GlcNAc(b1-4)[Fuc(a1-6)]GlcNAc
Procedure, shortened: as §1

[12] = target: Fuc(a1-3)[Gal(b1-4)]GlcNAc6S
Procedure, shortened: as §1

[13] = target: Fuc(a1-3)[Gal3S(b1-4)]Glc
Procedure, shortened: as §1

[14] = target: Gal(a1-3)Gal(b1-4)GlcNAc(b1-2)Man(a1-3)[Gal(a1-3)Gal(b1-4)GlcNAc(b1-2)Man(a1-6)]Man(b1-4)GlcNAc(b1-4)GlcNAc
Procedure, shortened: as §1

[15] = target: Gal(b1-3)GalNAc(b1-3)Gal
Procedure, shortened: as §1

[16] = target: Gal(b1-3)GlcNAc(a1-6)Gal(b1-4)GlcNAc
Procedure, shortened: as §1

[17] = target: Gal(b1-3)GlcNAc(b1-2)Man
Procedure, shortened: as §1

[18] = target: Gal(b1-3)GlcNAc(b1-3)Gal(b1-4)Glc
Procedure, shortened: as §1

[19] = target: Gal(b1-3)GlcNAc(b1-3)Gal(b1-4)GlcNAc(b1-2)[Gal(b1-3)GlcNAc(b1-3)Gal(b1-4)GlcNAc(b1-6)]Man(a1-6)[Gal(b1-3)GlcNAc(b1-3)Gal(b1-4)GlcNAc(b1-2)Man(a1-3)]Man(b1-4)GlcNAc(b1-4)[Fuc(a1-6)]GlcNAc
Procedure, shortened: as §1

[20] = target: Gal(b1-3)GlcNAc(b1-3)Gal(b1-4)GlcNAc(b1-3)Gal(b1-4)GlcNAc(b1-2)[Gal(b1-3)GlcNAc(b1-3)Gal(b1-4)GlcNAc(b1-3)Gal(b1-4)GlcNAc(b1-6)]Man(a1-6)[Gal(b1-3)GlcNAc(b1-3)Gal(b1-4)GlcNAc(b1-3)Gal(b1-4)GlcNAc(b1-2)Man(a1-3)]Man(b1-4)GlcNAc(b1-4)[Fuc(a1-6)]GlcNAc
Procedure, shortened: as §1

[21] = target: Gal(b1-3)GlcNAc(b1-3)Gal(b1-4)[Fuc(a1-3)]GlcNAc
Procedure, shortened: as §1

[22] = target: Gal(b1-4)GlcNAc(b1-2)Man
Procedure, shortened: as §1

[23] = target: Gal(b1-4)GlcNAc(b1-3)Gal(b1-4)GlcNAc(b1-3)Gal(b1-4)GlcNAc(b1-2)Man(a1-3)[Gal(b1-4)GlcNAc(b1-3)Gal(b1-4)GlcNAc(b1-3)Gal(b1-4)GlcNAc(b1-2)Man(a1-6)]Man(b1-4)GlcNAc(b1-4)[Fuc(a1-6)]GlcNAc
Procedure, shortened: as §1

[24] = target: Gal(b1-4)GlcNAc(b1-3)Gal(b1-4)GlcNAc(b1-3)Gal(b1-4)GlcNAc(b1-3)Gal(b1-4)GlcNAc(b1-3)Gal(b1-4)GlcNAc(b1-2)[Gal(b1-4)GlcNAc(b1-3)Gal(b1-4)GlcNAc(b1-3)Gal(b1-4)GlcNAc(b1-3)Gal(b1-4)GlcNAc(b1-3)Gal(b1-4)GlcNAc(b1-6)]Man(a1-6)[Gal(b1-4)GlcNAc(b1-3)Gal(b1-4)GlcNAc(b1-3)Gal(b1-4)GlcNAc(b1-3)Gal(b1-4)GlcNAc(b1-3)Gal(b1-4)GlcNAc(b1-2)Man(a1-3)]Man(b1-4)GlcNAc(b1-4)[Fuc(a1-6)]GlcNAc
Procedure, shortened: as §1

[25] = target: Gal(b1-4)GlcNAc(b1-3)Gal(b1-4)GlcNAc(b1-6)[Gal(b1-3)]GalNAc
Procedure, shortened: as §1

[26] = target: Gal3S(b1-4)Glc6S
Procedure, shortened: as §1

[27] = target: Gal6S(b1-4)Glc
Procedure, shortened: as §1

[28] = target: GalNAc(b1-3)Gal(a1-6)Gal(b1-4)Glc
Procedure, shortened: as §1

[29] = target: GlcNAc(a1-6)Gal(b1-4)GlcNAc
Procedure, shortened: as §1

[30] = target: GlcNAc(b1-2)[GlcNAc(b1-4)]Man(a1-3)[GlcNAc(b1-4)][GlcNAc(b1-2)[GlcNAc(b1-6)]Man(a1-6)]Man(b1-4)GlcNAc(b1-4)[Fuc(a1-6)]GlcNAc
Procedure, shortened: as §1

[31] = target: GlcNAc(b1-3)Fuc
Procedure, shortened: as §1

[32] = target: GlcNAc(b1-3)Gal(b1-4)GlcNAc(b1-2)Man(a1-3)[GlcNAc(b1-3)Gal(b1-4)GlcNAc(b1-2)Man(a1-6)]Man(b1-4)GlcNAc(b1-4)GlcNAc
Procedure, shortened: as §1

[33] = target: GlcNAc(b1-3)Gal(b1-4)GlcNAc(b1-3)Gal(b1-4)GlcNAc(b1-3)Gal(b1-4)GlcNAc(b1-3)Gal(b1-4)GlcNAc(b1-2)Man(a1-3)[GlcNAc(b1-3)Gal(b1-4)GlcNAc(b1-3)Gal(b1-4)GlcNAc(b1-3)Gal(b1-4)GlcNAc(b1-3)Gal(b1-4)GlcNAc(b1-2)Man(a1-6)]Man(b1-4)GlcNAc(b1-4)GlcNAc
Procedure, shortened: as §1

[34] = target: GlcNAc(b1-4)GlcNAc(b1-4)GlcNAc
Procedure, shortened: as §1

[35] = target: GlcNAc(b1-4)GlcNAc(b1-4)GlcNAc(b1-4)GlcNAc(b1-4)GlcNAc
Procedure, shortened: as §1

[36] = target: GlcNAc(b1-4)GlcNAc(b1-4)GlcNAc(b1-4)GlcNAc(b1-4)GlcNAc(b1-4)GlcNAc
Procedure, shortened: as §1

[37] = target: Kdn(a2-3)Gal(b1-3)GalNAc
Procedure, shortened: as §1

[38] = target: Man(b1-4)GlcNAc
Procedure, shortened: as §1

[39] = target: Neu5Ac(a2-3)Gal(b1-3)GlcNAc6S
Procedure, shortened: as §1

[40] = target: Neu5Ac(a2-3)Gal(b1-3)[Neu5Ac(a2-6)]GlcNAc(b1-3)[Fuc(a1-3)[Gal(b1-4)]GlcNAc(b1-6)]Gal(b1-4)Glc
Procedure, shortened: as §1

[41] = target: Neu5Ac(a2-3)Gal(b1-4)GlcNAc(b1-2)Man(a1-3)[Neu5Ac(a2-6)Gal(b1-4)GlcNAc(b1-2)Man(a1-6)]Man(b1-4)GlcNAc(b1-4)GlcNAc
Procedure, shortened: as §1

[42] = target: Neu5Ac(a2-3)Gal(b1-4)GlcNAc(b1-3)Gal(b1-4)GlcNAc(b1-3)Gal(b1-4)GlcNAc
Procedure, shortened: as §1

[43] = target: Neu5Ac(a2-3)Gal(b1-4)GlcNAc(b1-3)Gal(b1-4)GlcNAc(b1-3)[Neu5Ac(a2-3)Gal(b1-4)GlcNAc(b1-3)Gal(b1-4)GlcNAc(b1-6)]GalNAc
Procedure, shortened: as §1

[44] = target: Neu5Ac(a2-3)Gal(b1-4)GlcNAc(b1-6)[Gal(b1-3)]GalNAc
Procedure, shortened: as §1

[45] = target: Neu5Ac(a2-3)Gal6S(b1-4)[Fuc(a1-3)]GlcNAc
Procedure, shortened: as §1

[46] = target: Neu5Ac(a2-6)Gal(b1-4)GlcNAc(b1-3)Gal(b1-4)GlcNAc(b1-6)[Gal(b1-3)]GalNAc
Procedure, shortened: as §1

[47] = target: Neu5Ac(a2-8)Neu5Gc(a2-3)Gal(b1-4)GlcNAc
Procedure, shortened: as §1

B1: Mg3lysM (Mycosphaerella graminicola) (protein)
chain: APQNPPTSCSAAPQPTGTGSPGTVCGSTTFTNYTVKAGDTLGAIAKQYNSGVCDIAKVNGIDNPDYIKPDQVLSIPANCVTPDNTSCVKPVPVITNTCVLGVGSTYTVKSGDSFSAIATSFNITLASLEARNPQIPNYDLIFPGQVINTPLCPNSVCDSIGTYVIESGDIFYNLAQSNNVTVGQLESLNVNVNVTDIHPGDIIILPHNCHNITASA
glycan array binding signal (z-score) [1]: -0.076
glycan array binding signal (z-score) [2]: -0.042
glycan array binding signal (z-score) [3]: 0.259
glycan array binding signal (z-score) [4]: -0.021
glycan array binding signal (z-score) [5]: -0.086
glycan array binding signal (z-score) [6]: -0.089
glycan array binding signal (z-score) [7]: -0.1
glycan array binding signal (z-score) [8]: -0.127
glycan array binding signal (z-score) [9]: -0.118
glycan array binding signal (z-score) [10]: -0.072
glycan array binding signal (z-score) [11]: 0.01
glycan array binding signal (z-score) [12]: 0.023
glycan array binding signal (z-score) [13]: -0.089
glycan array binding signal (z-score) [14]: -0.058
glycan array binding signal (z-score) [15]: 0.131
glycan array binding signal (z-score) [16]: -0.12
glycan array binding signal (z-score) [17]: -0.123
glycan array binding signal (z-score) [18]: -0.065
glycan array binding signal (z-score) [19]: 0.063
glycan array binding signal (z-score) [20]: 0.15
glycan array binding signal (z-score) [21]: -0.157
glycan array binding signal (z-score) [22]: -0.039
glycan array binding signal (z-score) [23]: -0.107
glycan array binding signal (z-score) [24]: 0.14
glycan array binding signal (z-score) [25]: -0.078
glycan array binding signal (z-score) [26]: -0.101
glycan array binding signal (z-score) [27]: -0.027
glycan array binding signal (z-score) [28]: -0.127
glycan array binding signal (z-score) [29]: -0.108
glycan array binding signal (z-score) [30]: -0.113
glycan array binding signal (z-score) [31]: 0.041
glycan array binding signal (z-score) [32]: -0.109
glycan array binding signal (z-score) [33]: -0.191
glycan array binding signal (z-score) [34]: 3.96
glycan array binding signal (z-score) [35]: 19.9
glycan array binding signal (z-score) [36]: 13.5
glycan array binding signal (z-score) [37]: 0.259
glycan array binding signal (z-score) [38]: 0.12
glycan array binding signal (z-score) [39]: -0.154
glycan array binding signal (z-score) [40]: 0.077
glycan array binding signal (z-score) [41]: -0.088
glycan array binding signal (z-score) [42]: -0.099
glycan array binding signal (z-score) [43]: 0.153
glycan array binding signal (z-score) [44]: -0.065
glycan array binding signal (z-score) [45]: -0.14
glycan array binding signal (z-score) [46]: 0.12
glycan array binding signal (z-score) [47]: 0.137
